# In the supplement of paper PMC8728848:
# The full list was thinned out, with the strongest signals kept by preference.
# Legend:
# Assay in all cases: glycan array binding signal (z-score within array); higher = stronger binding
# Settings in all cases: glycan notation: IUPAC condensed, linker removed
# [1] = biological target: Fuc(a1-2)Gal(b1-3)GalNAc(a1-3)[Fuc(a1-2)]Gal(b1-4)Glc
# Method in brief: (§1)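 Glycan array data were curated from 3228 arrays in the Consortium for Functional Glycomics database and kept only where the protein sequence was available. Glycan names were converted to IUPAC-condensed notation, and columns mapping to the same glycan were averaged. The binding signal is a within-array Z-score, averaged across arrays of the same protein sequence at different concentrations or buffers and across linkers. Negative Z-scores can be read as non-binding.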
# [2] = biological target: Fuc(a1-2)Gal(b1-3)GalNAc(b1-4)[Neu5Ac(a2-3)]Gal(b1-4)Glc
# Method in brief: as §1
# Fuc(a1-2)Gal(b1-3)GlcNAc = biological target: Fuc(a1-2)Gal(b1-3)GlcNAc
# Method in brief: as §1
# [3] = biological target: Fuc(a1-2)Gal(b1-3)GlcNAc(b1-3)GalNAc
# Method in brief: as §1
# [4] = biological target: Fuc(a1-2)Gal(b1-4)GlcNAc(b1-2)[Fuc(a1-2)Gal(b1-4)GlcNAc(b1-4)]Man(a1-3)[Fuc(a1-2)Gal(b1-4)GlcNAc(b1-2)Man(a1-6)]Man(b1-4)GlcNAc(b1-4)GlcNAc
# Method in brief: as §1
# [5] = biological target: Fuc(a1-2)Gal(b1-4)GlcNAc6S
# Method in brief: as §1
# [6] = biological target: Fuc(a1-2)Gal(b1-4)[Fuc(a1-3)]GlcNAc(b1-2)[Fuc(a1-2)Gal(b1-4)[Fuc(a1-3)]GlcNAc(b1-4)]Man(a1-3)[Fuc(a1-2)Gal(b1-4)[Fuc(a1-3)]GlcNAc(b1-2)Man(a1-6)]Man(b1-4)GlcNAc(b1-4)GlcNAc
# Method in brief: as §1
# [7] = biological target: Fuc(a1-2)[Gal(a1-3)]Gal(b1-4)GlcNAc(b1-2)Man(a1-3)[Fuc(a1-2)[Gal(a1-3)]Gal(b1-4)GlcNAc(b1-2)Man(a1-6)]Man(b1-4)GlcNAc(b1-4)GlcNAc
# Method in brief: as §1
# [8] = biological target: Fuc(a1-2)[GalNAc(a1-3)]Gal(b1-3)GalNAc(a1-3)[Fuc(a1-2)]Gal(b1-4)GlcNAc
# Method in brief: as §1
# [9] = biological target: Fuc(a1-2)[GalNAc(b1-3)]Gal
# Method in brief: as §1
# [10] = biological target: Fuc(a1-3)[Gal(b1-4)]GlcNAc(b1-3)GalNAc
# Method in brief: as §1
# [11] = biological target: Fuc(a1-3)[Gal(b1-4)]GlcNAc(b1-4)Gal(b1-4)[Fuc(a1-3)]GlcNAc(b1-4)Gal(b1-4)[Fuc(a1-3)]GlcNAc
# Method in brief: as §1
# [12] = biological target: Fuc(a1-3)[Gal(b1-4)]GlcNAc(b1-6)[Gal(b1-3)GlcNAc(b1-3)]Gal(b1-4)Glc
# Method in brief: as §1
# Fuc(b1-3)GlcNAc = biological target: Fuc(b1-3)GlcNAc
# Method in brief: as §1
# [13] = biological target: Gal(a1-3)Fuc(a1-2)Gal(b1-4)GlcNAc(b1-3)[Gal(a1-3)Fuc(a1-2)Gal(b1-4)GlcNAc(b1-6)]GalNAc
# Method in brief: as §1
# Gal(b1-3)Gal = biological target: Gal(b1-3)Gal
# Method in brief: as §1
# [14] = biological target: Gal(b1-3)[Fuc(a1-4)]GlcNAc(b1-3)Gal(b1-4)GlcNAc
# Method in brief: as §1
# [15] = biological target: Gal(b1-4)GalNAc(a1-3)[Fuc(a1-2)]Gal(b1-4)GlcNAc
# Method in brief: as §1
# [16] = biological target: Gal(b1-4)GlcNAc(b1-2)Man(a1-3)[Man(a1-6)]Man(b1-4)GlcNAc(b1-4)GlcNAc
# Method in brief: as §1
# [17] = biological target: Gal(b1-4)GlcNAc(b1-3)Gal(b1-4)GlcNAc(b1-3)Gal(b1-4)GlcNAc
# Method in brief: as §1
# [18] = biological target: Gal(b1-4)GlcNAc(b1-3)Gal(b1-4)[Fuc(a1-3)GlcNAc(b1-6)]Gal(b1-4)Glc
# Method in brief: as §1
# [19] = biological target: Gal(b1-4)GlcNAc(b1-6)GalNAc
# Method in brief: as §1
# Gal4S6S(b1-4)GlcNAc = biological target: Gal4S6S(b1-4)GlcNAc
# Method in brief: as §1
# GalNAc(b1-3)Gal = biological target: GalNAc(b1-3)Gal
# Method in brief: as §1
# [20] = biological target: GlcNAc(b1-3)Gal(b1-4)GlcNAc
# Method in brief: as §1
# GlcNAc(b1-3)Man = biological target: GlcNAc(b1-3)Man
# Method in brief: as §1
# Kdn(a2-3)Gal(b1-3)GlcNAc = biological target: Kdn(a2-3)Gal(b1-3)GlcNAc
# Method in brief: as §1
# [21] = biological target: Man(a1-2)Man(a1-2)Man(a1-6)[Man(a1-3)]Man
# Method in brief: as §1
# [22] = biological target: Man(a1-2)Man(a1-3)[Man(a1-2)Man(a1-6)]Man(a1-6)[Man(a1-2)Man(a1-2)Man(a1-3)]Man
# Method in brief: as §1
# [23] = biological target: Man(a1-2)Man(a1-6)[Man(a1-3)]Man(a1-6)[Man(a1-2)Man(a1-2)Man(a1-3)]Man
# Method in brief: as §1
# [24] = biological target: Man(a1-2)Man(a1-6)[Man(a1-3)]Man(a1-6)[Man(a1-2)Man(a1-2)Man(a1-3)]Man(b1-4)GlcNAc(b1-4)GlcNAc
# Method in brief: as §1
# Man(a1-3)[Man(a1-6)]Man = biological target: Man(a1-3)[Man(a1-6)]Man
# Method in brief: as §1
# [25] = biological target: Man(a1-3)[Man(a1-6)]Man(a1-6)[Man(a1-2)Man(a1-3)]Man(b1-4)GlcNAc(b1-4)GlcNAc
# Method in brief: as §1
# [26] = biological target: Man(a1-3)[Man(a1-6)]Man(a1-6)[Man(a1-3)]Man
# Method in brief: as §1
# [27] = biological target: Man(a1-3)[Man(a1-6)]Man(a1-6)[Man(a1-3)]Man(b1-4)GlcNAc(b1-4)GlcNAc
# Method in brief: as §1
# [28] = biological target: Neu5Ac(a2-3)Gal(b1-3)GalNAc(b1-4)[Neu5Ac(a2-8)Neu5Ac(a2-3)]Gal(b1-4)Glc
# Method in brief: as §1
# Neu5Ac(a2-3)Gal(b1-4)Glc = biological target: Neu5Ac(a2-3)Gal(b1-4)Glc
# Method in brief: as §1
# [29] = biological target: Neu5Ac(a2-3)Gal(b1-4)[Fuc(a1-3)]GlcNAc6S
# Method in brief: as §1
# [30] = biological target: Neu5Ac(b2-6)Gal(b1-4)GlcNAc
# Method in brief: as §1
# [31] = biological target: Neu5Gc(a2-3)Gal(b1-4)[Fuc(a1-3)]GlcNAc
# Method in brief: as §1
binder,measurement,setting,value
"BC2L-D C-terminal domain (Burkholderia cenocepacia), Q39MQ9_BURS3 (protein) LVIVDAVTLLSAYPEASRDPAAPTVIDGRHLYVVSPGDAAQLGHNDSRLFTGLSPGDQLHLRETALALRAEVSVLFIRFALKDAGIVAPIELEVRDAATAVPDADDLLHPSCRPLKDHYWRSDVLAAGATTCTADFAVCDRDGTVSGYFRWETSIEIAGSQPDTKQPGFKPSSDRNGNFSLPPNTAFKAIFYANAADRQDLKLFIDDAPEPAATFVGNSEDGVRLFTLNSKGGKIRIEASANGRQSATDARLAPLSAGDTVWLGWLGAEDGADADYNDGIVILQWPIT",glycan array binding signal (z-score),[1],-0.158
same,glycan array binding signal (z-score),[2],0.376
same,glycan array binding signal (z-score),Fuc(a1-2)Gal(b1-3)GlcNAc,0.536
same,glycan array binding signal (z-score),[3],-0.16
same,glycan array binding signal (z-score),[4],-0.137
same,glycan array binding signal (z-score),[5],0.114
same,glycan array binding signal (z-score),[6],-0.147
same,glycan array binding signal (z-score),[7],-0.167
same,glycan array binding signal (z-score),[8],-0.169
same,glycan array binding signal (z-score),[9],-0.242
same,glycan array binding signal (z-score),[10],-0.164
same,glycan array binding signal (z-score),[11],0.024
same,glycan array binding signal (z-score),[12],-0.165
same,glycan array binding signal (z-score),Fuc(b1-3)GlcNAc,-0.241
same,glycan array binding signal (z-score),[13],-0.159
same,glycan array binding signal (z-score),Gal(b1-3)Gal,-0.242
same,glycan array binding signal (z-score),[14],-0.137
same,glycan array binding signal (z-score),[15],-0.242
same,glycan array binding signal (z-score),[16],0.676
same,glycan array binding signal (z-score),[17],-0.242
same,glycan array binding signal (z-score),[18],-0.165
same,glycan array binding signal (z-score),[19],-0.2
same,glycan array binding signal (z-score),Gal4S6S(b1-4)GlcNAc,-0.243
same,glycan array binding signal (z-score),GalNAc(b1-3)Gal,-0.243
same,glycan array binding signal (z-score),[20],-0.241
same,glycan array binding signal (z-score),GlcNAc(b1-3)Man,-0.243
same,glycan array binding signal (z-score),Kdn(a2-3)Gal(b1-3)GlcNAc,-0.242
same,glycan array binding signal (z-score),[21],5.14
same,glycan array binding signal (z-score),[22],4.23
same,glycan array binding signal (z-score),[23],5.62
same,glycan array binding signal (z-score),[24],6.24
same,glycan array binding signal (z-score),Man(a1-3)[Man(a1-6)]Man,4.31
same,glycan array binding signal (z-score),[25],6.86
same,glycan array binding signal (z-score),[26],5.02
same,glycan array binding signal (z-score),[27],3.67
same,glycan array binding signal (z-score),[28],-0.154
same,glycan array binding signal (z-score),Neu5Ac(a2-3)Gal(b1-4)Glc,-0.248
same,glycan array binding signal (z-score),[29],-0.244
same,glycan array binding signal (z-score),[30],-0.248
same,glycan array binding signal (z-score),[31],-0.236
